PI5P4Ka inh = blocks human PI5P4K alpha kinase activity; P48426; PI5P4Kalpha enzyme, ADP-Glo luminescence, 60 min; stronger effect = lower value; max response, %; hit rate 1.2% among 330,000; AID 652105; active = max response of -50% or lower; inconclusive = between -30% and -50%; inactive = -30% or higher; also: value at the top dose of about 77 µM; % is scaled to controls: 0 for no effect and ±100 for the full control effect
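ADP-Glo luminescence end-point read after a 60 min room-temperature kinase reaction of PI5P4Kalpha plus substrate, initiated with ATP at 5 microM final. Buffer: 0.038 M HEPES pH 7.4, EGTA, 0.1% CHAPS, 5% DMSO.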
BAZ2B block = BAZ2B (human) inhibition | hit rate 4.4% among 360,000 | AlphaScreen BAZ2B-H3K14Ac peptide displacement | Q9UIF8 | Potency, µM (top dose mostly 114 µM), for the others: at the top dose activity change, negative = inhibition, hits mostly inhibitors; also: potency is read from the fitted curve at half-maximal effect; % is scaled to controls: 0 for no effect and ±100 for the full control effect; nearly all actives have a fitted effect of over 60% in size
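AlphaScreen displacement: compounds (up to 110uM) incubated 30 min at room temperature with a preformed 50 nM BAZ2B/50 nM biotinylated H3K14Ac peptide complex in PBS pH 7.4 with Tween-20. Donor and acceptor beads at 10 ug/mL final added, 20 min light-protected before reading.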
JMJD2A Tudor = JMJD2A Tudor domain (human) inhibition; AlphaScreen JMJD2A-Tudor / H3K4me3 peptide binding; Potency, µM (titrated, usually from 114 µM), for the others: top-dose activity change, negative = inhibition, most hits filed as inhibitors; O75164; hit rate 4.4% among 390,000; also: potency is read from the fitted curve at half-maximal effect; % is scaled to controls: 0 for no effect and ±100 for the full control effect; nearly all actives have a fitted effect of over 50% in size
Target sequence (O75164 whole entry, looked up, the tested form may be a part): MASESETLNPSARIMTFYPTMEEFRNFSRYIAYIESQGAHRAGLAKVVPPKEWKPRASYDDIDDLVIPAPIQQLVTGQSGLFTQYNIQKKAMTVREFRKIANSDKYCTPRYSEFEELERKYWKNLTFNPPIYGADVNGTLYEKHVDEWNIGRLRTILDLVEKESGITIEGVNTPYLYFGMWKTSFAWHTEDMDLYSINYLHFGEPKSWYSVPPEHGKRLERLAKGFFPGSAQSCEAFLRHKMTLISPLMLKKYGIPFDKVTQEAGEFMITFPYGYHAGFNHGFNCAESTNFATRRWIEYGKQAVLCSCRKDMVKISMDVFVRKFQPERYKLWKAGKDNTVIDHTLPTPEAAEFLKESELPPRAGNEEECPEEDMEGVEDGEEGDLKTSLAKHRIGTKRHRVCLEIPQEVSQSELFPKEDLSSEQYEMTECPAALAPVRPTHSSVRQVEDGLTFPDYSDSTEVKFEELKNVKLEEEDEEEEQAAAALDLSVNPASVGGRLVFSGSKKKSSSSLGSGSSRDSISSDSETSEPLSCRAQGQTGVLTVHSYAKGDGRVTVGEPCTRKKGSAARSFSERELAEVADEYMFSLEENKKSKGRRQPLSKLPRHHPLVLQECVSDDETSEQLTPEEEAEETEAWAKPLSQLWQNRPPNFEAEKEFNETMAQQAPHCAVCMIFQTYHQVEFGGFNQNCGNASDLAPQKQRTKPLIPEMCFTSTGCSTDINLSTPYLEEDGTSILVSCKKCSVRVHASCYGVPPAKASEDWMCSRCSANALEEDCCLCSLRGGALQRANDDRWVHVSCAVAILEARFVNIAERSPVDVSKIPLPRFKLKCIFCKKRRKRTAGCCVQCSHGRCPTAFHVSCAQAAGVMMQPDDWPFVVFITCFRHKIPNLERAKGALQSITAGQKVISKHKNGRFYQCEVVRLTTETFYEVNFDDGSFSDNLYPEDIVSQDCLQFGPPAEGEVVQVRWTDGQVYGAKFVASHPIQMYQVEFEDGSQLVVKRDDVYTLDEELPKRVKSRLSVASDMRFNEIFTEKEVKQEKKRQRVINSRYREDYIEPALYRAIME
HP1b binding inh = inhibitors of HP1-beta chromodomain binding to methylated histone tails. P83916. AID 540317. hit rate 0.56% among 390,000. AlphaScreen HP1-beta / biotin-H3K9me3 peptide binding. Potency, µM (series often up to 114 µM), for inactives: top-dose activity change, negative = inhibition, usual class: inhibitors; also: potency is read from the fitted curve at half-maximal effect; nearly all actives have a fitted effect of over 70% in size
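Compound inhibition of the preformed complex between 50 nM HP1-beta and 50 nM biotinylated H3K9me3 peptide was read by AlphaScreen. Buffer was PBS pH 7.4 with 0.01% Tween-20. Incubations ran 30 min at room temperature, with 10 ug/mL donor/acceptor beads.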
G9a block = blocks human histone lysine methyltransferase G9a; hit rate 8.8% among 350,000; Q96KQ7; Potency, µM (titrated, usually from 102 µM), inactives show at the top dose activity, negative = inhibition, most hits filed as inhibitors; AID 504332; G9a H3K9 monomethylation, AlphaScreen, 2 h; also: potency is read from the fitted curve at half-maximal effect; % is scaled to controls: 0 for no effect and ±100 for the full control effect; nearly all actives have a fitted effect of over 75% in size
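AlphaScreen detection with an anti-monomethyl H3K9 antibody quantified product after a 2 h room-temperature reaction containing 500 nM biotinylated H3K9 peptide, 20 µM SAM and 20 nM enzyme, which had been preincubated 15 min with compound.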
PLK1 PBD inh = blocks phosphopeptide binding to human PLK1 polo-box domain | Plk1 PBD binding of FITC phosphopeptide, fluorescence polarization | hit rate 2.8% among 360,000 | Potency, µM, without a hit: max response, negative = inhibition, usual class: inhibitors; also: potency is read from the fitted curve at half-maximal effect; series mostly up to about 57 µM; % is scaled to controls: 0 for no effect and ±100 for the full control effect; nearly all actives have a fitted effect of over 65% in size
An asterisk follows results filed as active; ? = inconclusive; . = not tested or not shown; ! = not confirmed by another sample; [ ] = dose if it differs, or a comment. Hits are enriched below; roughly 12% of the tested compounds scored in any of these assays. Unless noted, calls follow the shape of the dose curve; as a rule, active = well fitted curve in the direction sought with a large enough effect; inconclusive = small, poorly fitted or top-dose-only effect, or another doubt; inactive = no such curve, though single readings can be large; an effect the other way counts as inactive or inconclusive.

SMILES	PI5P4Ka inh	BAZ2B block	JMJD2A Tudor	HP1b binding inh	G9a block	PLK1 PBD inh
COc1ccc(N2C(=O)c3ccccc3NC2c2ccc(OC)c(COc3ccccc3F)c2)cc1 (stereo not drawn)	.	.	-9.2%[57.1 µM]	11.4%[57 µM]	.	.
COc1ccc(NC(=O)c2cc(=O)[nH]c3ccccc23)cc1	6.4	-5.7%	7.6%	27.0%	12.9%	-3.3%
O=C(C1CC1)N1CCN(c2nc3ccc(F)cc3s2)CC1	.	-1.9%	-6.8%	22.9%	-1.8%[59 µM]	.
CCN(CC)c1nc(N(CC)CC)[nH]c(=O)n1	-0.6	.	0.0%	32.2%	.	-5.9%
COC(=O)c1ccccc1NC(=S)NC(=O)c1ccccc1	-11.0	?	-27.1%	-3.3%	30.3%[0.501 µM]	26.7µM*
COc1cc(/C=C2\SC(=S)N(NC(=O)c3ccccc3O)C2=O)ccc1O	-61.9*	28.2µM*	20µM*	?	-28.8%[2.33 µM]	?
O=C(Nc1ccccc1C(F)(F)F)NC1(C(=O)N2CCOCC2)CCCCC1	-88.1*	.	8.91µM*	-38.1%[57 µM]	.	6.7µM*
Cc1ccc(O)c(Sc2cc(C)ccc2O)c1	0.2	?	-29.2%	10.9%	?	-14.3%
CCOC(=O)Cc1c(C(=O)OCC)nnc2c(-c3ccccc3)c(C)nn12	.	?	?	-6.8%	?	.
CCc1cccc(OCCCn2ccnc2)c1	1.8	31.6µM*	12.6µM*	50.1µM*	15.8µM*	-1.5%
Cc1ccc(S(=O)(=O)N(C(=N)N)c2nc(N(C)C)nc(N(C)C)n2)cc1	.	2.8%	.	.	-12.1%	.
c1ccc(-c2sc3ccccc3c2-c2ccc(OCCN3CCCC3)cc2)cc1	26.6	.	50.1µM*	-15.1%	.	-3.1%
COC(=O)C1CN(C(=O)COc2ccc(Cl)cc2C)c2ccccc2O1 (stereo not drawn)	11.8	18.2%	25.3%	92.1%	28.2%	-3.8%
CC(C)COCC(CN(Cc1ccccc1)c1ccccc1)N1CCCC1 (stereo not drawn)	-2.7	?	-2.9%	35.0%	10µM*!	-19.1%
COc1ccc(NC(=O)c2ccco2)cc1NC(=O)COc1cc(C)ccc1C(C)C	.	-14.6%	2.6%	38.5%	-0.6%[59 µM]	.
CN(Cc1ccccc1)C(=O)C(=O)c1ccccc1	8.6	.	.	.	.	-7.7%
O=c1/c(=C\c2ccc(O)cc2)sc2n1C(c1ccccc1)C(c1ccccc1)=NN=2 (stereo not drawn)	-28.8	-30.8%[57.1 µM]	-30.1%	-5.8%	44.7µM*	8.6%
C/C=C1\COC(C(=O)NC)(C(F)(F)F)C=C1C=C1CCCCC1 (stereo not drawn)	.	.	-10.3%	47.2%	.	.
N#Cc1ccc2c(c1)NC(=O)C1CCCN21 (stereo not drawn)	2.8	-28.9%	-10.3%	23.0%	14.1µM*	-18.7%
COc1ccc(-c2nc(SCC(=O)NC3CCCC3)c(-c3ccccc3)[nH]2)cc1OC	.	-34.8%	?	-16.9%	?	.
Cc1nn(Cc2ccc([N+](=O)[O-])cc2)c(=O)n1-c1cccc(Cl)c1	-2.1	-11.0%	-10.7%	27.4%	-2.3%	-5.6%
Cc1ccccc1C1c2[nH]c3ccccc3c2C[C@H]2C(=O)N(c3ccccc3C(=O)NCCCN3CCOCC3)C(=O)N12 (stereo partly drawn)	8.1	?	?	-0.9%	24.0%[12.7 µM]	-9.6%
Cc1sc2ncnc(NCCN3CCOCC3)c2c1C	.	50.1µM*	1.58µM*	-50.1%	8.91µM*	4.9%
CCc1ccc([C@@H]2CC=C(C(=O)O)[C@H](c3ccc(Br)cc3)N2S(=O)(=O)c2ccc(C)cc2)cc1	10.2	.	-24.7%	22.1%	.	26.7µM*
C(=NN1CCCCCC1)c1cccc2ccccc12	-5.5	.	50.1µM*	?	.	-8.2%
SMILES	PI5P4Ka inh	BAZ2B block	JMJD2A Tudor	HP1b binding inh	G9a block	PLK1 PBD inh
C/C(=N\NC(=O)c1ccc(CN2CCc3ccccc3C2)cc1)c1ccccc1O	-87.1*	2.82µM*	?	25.3%	18.0%	-1.6%
CC(C)Cc1nn2c(=O)cc(COc3ccc(NC(=O)c4ccco4)cc3)nc2s1	1.2	-4.1%	-27.7%	36.0%	.	-8.0%
Cc1cc(C(=O)N2CCCC(N3CCN(c4cccc(C(F)(F)F)c4)CC3)C2)no1 (stereo not drawn)	-3.5	-23.0%	-6.2%	16.6%	17.3%	6.9%
O=C(CSc1ccccc1Cl)c1ccco1	3.6	-21.0%	-1.7%	19.1%	?	21.2µM*
CC1=C(C(=O)OCc2ccccc2)C(c2ccc(C#N)cc2)NC(=O)N1CCCC(=O)O (stereo not drawn)	-90.4*	-5.8%	-9.3%	46.2%	6.5%	1.0%
O=[N+]([O-])c1ccc(/C=N/Nc2nc(N3CCCC3)nc(N3CCCC3)n2)o1	.	-5.3%	-31.3%	10.6%	-10.1%[59 µM]	-13.9%
CCOC(=O)[C@]12Cc3c(cc(OC)c(OC)c3OC)[C@H]1N(CCC(=O)OC)C(=O)c1cc(OC)ccc12	-3.4	.	.	.	.	11.9µM*
Cc1cnc(NC(=O)C2(C)CCN2C(=O)C(C)C)s1 (stereo not drawn)	-1.7	.	.	.	.	-0.5%
COc1ccc(CNCCS(=O)(=O)NN2CCOCC2)cc1	-63.2*	.	-23.0%	36.3%	.	9.47µM*
Cc1ccc(C(=O)NCC(=O)OC(C)C(=O)NC2CCCc3ccccc32)cc1 (stereo not drawn)	4.0	-9.9%	-13.5%	25.5%	2.5%	0.8%
Cn1cc(Cl)c(-c2n[nH]c(=S)n2C2CCCCC2)n1	7.7	-19.0%	4.47µM*	16.6%	?	-6.5%
COc1ccccc1OCC(O)CN1C(=O)NC(C)(C)C1=O (stereo not drawn)	2.7	-1.4%	?	21.4%	10.0%	26.7µM*
O=C(NCc1cccnc1)c1ccccc1NS(=O)(=O)c1ccc(Br)cc1	-10.0	.	-19.9%	51.4%	.	-7.0%
Cc1cccc(NC(=S)N2CCCN(c3ncccc3[N+](=O)[O-])CC2)c1	-0.7	?	?	-20.2%	.	-27.8%
O=C(CNCc1ccco1)Nc1ccc(N2CCCCCC2)cc1	-4.0	28.2µM*	20µM*	39.8µM*	8.91µM*	-7.1%
CN1CCN(CCCNC(=O)CCC(=O)N2CCOc3ccccc32)CC1	0.9	24.6%	-18.3%	13.9%	.	-2.4%
COc1ccc(NC(=O)c2cccs2)cc1OC	.	2.5%	-5.1%	20.7%	-0.7%[59 µM]	-4.6%
CC(C)N1C(=S)N(Cc2ccco2)C(=O)C1CC(=O)Nc1ccccc1 (stereo not drawn)	-13.3	?	-18.9%	19.7%	50.1µM*	-7.8%
O=C1CCCC(=O)N1c1ccc(F)cc1	-5.6	2.2%	-11.0%	-22.7%	10.2%	-7.0%
COCCN1C(=O)c2oc3ccccc3c(=O)c2C1c1ccc(OC)c(OC)c1 (stereo not drawn)	?	-4.3%	56.2µM*	?	-4.4%	-3.7%
COc1ccccc1-n1c(SC)nc2c(sc(=S)n2-c2ccccc2)c1=O	-5.4	1.4%	1.4%	25.1%	28.5%	1.5%
COc1cc(CNCCNC(=O)c2nonc2N)ccc1OCc1ccc(Cl)nc1	-29.1	-9.7%	?	9.1%	?	29.9µM*
Oc1ccc2[nH]cnc2c1CN1CCCCC1	-7.5	11.4%	4.1%	23.7%	5.62µM*	2.0%
